According to PubChem BioAssay AID1572 (National Center for Advancing Translational Sciences (NCATS), 2009):
Results filed as inconclusive are left out. Unmarked numbers belong to inactive results. The source made the active and inactive calls. Calls follow the shape of the dose curve; as a rule, active = well fitted curve in either direction with a large enough effect; inconclusive = small, poorly fitted or top-dose-only effect; inactive = flat fitted curve, though single readings scatter.

Experiment: Total Fluorescence Confirmation Counterscreen for Inhibitors of the Interaction of Thyroid Hormone Receptor and Steroid Receptor Coregulator 2
Conditions: Texas Red total fluorescence, TRbeta/SRC2 FP artifact counterscreen; series mostly up to 92.2 µM; total fluorescence change, both ways: at the top concentration
Description: NIH Molecular Libraries Probe Production Network [MLPCN] NIH Chemical Genomics Center [NCGC] MLPCN Grant: DK058080 Assay Provider: R. Kip Guy, St. Jude Children's Research Hospital NCGC Assay Overview: Thyroid receptor (TR) regulates many homeostatic processes including basal metabolism, cardiovascular function, body weight, and lipid trafficking. TR modulators are potential therapeutics for obesity and hyperlipidemias but current thyroid analogs have undesirable side effects, particularly cardiac stimulation. To identify inhibitors that specifically prevent the interaction of TR with the steroid receptor coregulator 2 (SRC2), a fluorescence polarization assay was screened. This assay detects interaction of the ligand-binding domain of human TRbeta with a Texas Red labeled SRC2 peptide, corresponding to a 20 amino acid region of the nuclear receptor interaction domain (Arnold et al., 2006). Total fluorescence (555 nm excitation and 632 nm emission) was measured to identify potential fluorescent and light absorbing compounds. Such compounds may be artifacts that interfere with the fluorescence polarization assay. This assay is a confirmation assay for AID 1479. Arnold, L. A.; Estebanez-Perpina, E.; Togashi, M.; Shelat, A.; Ocasio, C. A.; McReynolds, A. C.; Nguyen, P.; Baxter, J. D.; Fletterick, R. J.; Webb, P.; Guy, R. K. A high-throughput screening method to identify small molecule inhibitors of thyroid hormone receptor coactivator binding. Sci STKE 2006, p 13.
NCGC Assay Protocol Summary: For screening, 5 uL/well 0.6 uM TRbeta and 20 nM SRC2 Texas Red in protein buffer (20mM Tris hydrochloride, 100mM NaCl, 10% glycerol, 1mM EDTA, 0.01% NP-40, 1mM DTT, 1uM T3 and 5% DMSO) was dispensed into black solid 1536-well plates (Grenier) using a solenoid-based dispenser. Following transfer of 23 nL compound or DMSO vehicle by a pin tool, the plates were centrifuged 15 s at 1000 RPM and incubated 5 hr at ambient temperature. The plates were read by an Envision (Perkin Elmer) to detect fluorescence polarization of SRC2 Texas Red (555 nm excitation and 632 nm emission). Data were normalized to unbound (all components except TRbeta) and bound SRC2 Texas Red controls. Total fluorescence (TF) was calculated as follows: TF = S + 2P where S and P are fluorescence readings in the parallel and perpendicular channels, respectively. In this assay, we provide % activity data for each concentration as well as potencies for the active compounds.

Structure (SMILES) | total fluorescence change, both ways | Potency
CCN(C(=O)C1CCCN(c2ncnc3onc(-c4ccc(F)cc4)c23)C1)c1ccccc1 (stereo not given) | 5.18% [at 184 µM] | 
COc1ccc(C(=O)Oc2ccc(C(c3c(C)[nH][nH]c3=O)c3c(C)[nH][nH]c3=O)cc2OC)cc1 | 6.44% [at 184 µM] | 
O=c1[nH]c(Nc2ccccc2)cc2ccccc12 | 5.66% | 
COc1ccc2ccc3c(c2c1)N=CC1(O3)N(C)c2ccccc2C1(C)C (stereo not given) | 2.19% | 
Cc1ccc2c(CC(=O)Nc3c(C(=O)c4ccc(F)cc4)oc4ccccc34)coc2c1C | 4.74% [at 184 µM] | 
COc1cc(NC(C)CCCN)c2ncccc2c1 (stereo not given) | 2.44% [at 184 µM] | 
CC1=NN(Cc2ccccc2)C(=O)C1 | 4.8% | 
N/C(Cc1cccc2ccccc12)=N\OC(=O)c1cccs1 | 29.5% | 
Cc1cccc(Cn2c(C(=O)OC(C)C)cc3c2ccn3C)c1 | 2.46% | 
CN(C)c1cc(Cl)c2nonc2c1N | 1.14% | 
Cc1ccc(OC(=S)Nc2ccc(O)cc2)cc1 | -1.98% | 
CN1N=C(C(C)(C)C)CC1=O | 1.82% | 
CCOc1ccc(NC(=O)C(c2ccccn2)N(C(=O)CCl)c2ccc(F)cc2)cc1 (stereo not given) | 1.73% | 
COC(=O)c1ccccc1-c1ccc(C(c2c(C)[nH][nH]c2=O)c2c(C)[nH][nH]c2=O)o1 | 4.88% | 
CCOc1cc(C(c2c(C)[nH][nH]c2=O)c2c(C)[nH][nH]c2=O)ccc1OS(=O)(=O)c1ccc(C)cc1 | 5.37% | 
C=CCNC(=O)/C(C#N)=C\c1cc(Cl)c(OCC)c(OC)c1 | -0.935% | 
CCC(CNc1cc(OC)cc2cccnc12)NC1CCCCC1 (stereo not given) | 26.9% | 
Nc1cnccc1C(=O)O | 11.1% | 
C=CCSc1nnc2n(-c3ccccc3OC)c(=O)c3c4c(sc3n12)CCC4 | 3.26% | 
CN(C(=S)Nc1cccnc1)c1ccc(O)cc1 | 5.43% | 

Structure (SMILES) | total fluorescence change, both ways | Potency
CCCc1cc(=O)[nH]c(=S)[nH]1 | -2% | 
Cc1c(C#N)c(O)n(CCO)c(=O)c1N=Nc1ccc2c(c1)COC2=O | -2.59% | 
O=C(O)C1C2C=CC(O2)C1C(=O)Nc1ccc(S(=O)(=O)N2CCc3ccccc32)cc1 (stereo not given) | 9.53% | 
CCc1ccc2c(c1)c1nc(C)sc1n2CC | 0.366% | 
CCCCCCN=CC1=C(O)CC(C)(C)CC1=O | 3.03% | 
Nc1cccnc1Sc1cc(Cl)c(Cl)cc1Cl | 6.8% | 
Cn1c(NNC(=O)c2c(F)cccc2F)cc(=O)n(C)c1=O | 2.85% | 
CS(=O)(=O)c1ccc(C(=O)OCC(=O)NC(=O)C2CCCCC2)cc1[N+](=O)[O-] | -3.18% | 
CCN(CC)S(=O)(=O)c1cccc(N=NC2=C(O)CCCC2=O)c1 | 6.08% | 
Cc1nc2ccccc2n2c(O)c(CC(=O)O)cc12 |  | 31.6 µM [fluorescent] (active)
C/C(=C\C(=O)c1ccccc1)Nc1ccc(O)cc1 | 0.528% | 
CCC(C)NC(=O)COC(=O)c1csc2c1CCCC2 (stereo not given) | 8.07% | 
CCOC(=O)c1cnc2nc(NCc3ccc(OC)c(OC)c3)[nH]n2c1=O | 6.28% | 
CCOC(=O)C(NC(=O)Nc1ccc(O)cc1)(c1ccccc1)C(F)(F)F (stereo not given) | 6.83% | 
Cn1cc(/C=C2\SC(=S)N(NC(=O)c3ccccc3)C2=O)c2ccccc21 |  | 70.8 µM [fluorescent] (active)
COc1cc(NCCCC(C)N)c2ncccc2c1 (stereo not given) | 1.79% | 
CN1c2ccccc2C(C)(C)C12C=Nc1c(ccc3ccccc13)O2 (stereo not given) | 3.13% | 
COn1c2c(c3c4nonc4ccc31)CCCC2 | 5.67% | 
C=CCNC(=O)/C(C#N)=C/c1c(C)nn(-c2ccc(Cl)cc2)c1Cl | 4.25% | 
COc1ccc(-c2nc(CS(=O)CC(=O)NCc3ccccn3)c(C)o2)cc1 (stereo not given) |  | 35.5 µM [fluorescent] (active)
